From PubChem BioAssay AID720541 (National Center for Advancing Translational Sciences (NCATS), 2013)
Screen size: about 1,300 compounds; about 420 (32%) were called active. Roughly 32% stayed inconclusive and do not appear here. Calls come from the whole dose curve; as a rule, active = well fitted inhibition curve with a large enough effect; inconclusive = small, poorly fitted or top-dose-only effect; inactive = no such curve, though single readings can be large or run the other way. This is one part of the list. A call without a number means that no potency is given here.

What follows are compounds tested against C-terminal-binding protein 1 (Homo sapiens) (UniProt Q13363) (assay: qHTS for Inhibitors of the Phosphatase Activity of Eya2: Carboxyl-terminal binding protein (CtBP) Counterscreen for Cherry-picked Compounds). Conditions: purified protein-protein binding, AlphaScreen, 3 h; series mostly up to 46.1 µM.
Description: The Eya protein family is an essential co-activator of the Six1 transcription factor. Six1 is a developmental gene that is abnormally re-expressed in a large percentage of breast cancers. This over-expression plays a causal role in the initiation and metastatic development of breast cancers. The Eya family of protein is also found to contain a unique HAD phosphatase domain with protein tyrosine phosphatase activity which can potentially play a role in Six1-mediated breast tumorigenesis. Recently, Eya2 is found to dephosphorylate the histone variant H2AX and direct cells towards DNA repair instead of apoptosis in the event of DNA damage.
A 1536 well format, fluorescence based qHTS assay was developed and used to target the phosphatase activity of Eya2 (AID 488837). In addition, a CtBP counterscreen was developed using the AlphaScreen technology to evaluate compound selectivity to target […]. The data herein reports the activity of the cherry-picked compounds against the CtBP AlphaScreen. Compounds that are active or have > 100 fold selectivity vs. the Eya2 activity were excluded for further characterization. Inactivity is the desired outcome for the CtBP counterscreen.
NIH Chemical Genomics Center [NCGC]
NIH Molecular Libraries Probe Centers Network [MLPCN]
Assay Submitter (PI): Rui Zhao, University of Colorado Denver
Four microliters of reagent (25 nM GST-E1A, 25 nM CtBP-6x HIS) was dispensed in a 1536 well Greiner plates. Twenty-three nanoliter of test compounds (final concentration of 2.5 nM - 46 uM) and positive control E1A peptide inhibitor (final concentration of 0.14 nM - 4.6 uM) were added to the plates using the Kalypsys pintool equipped with a 1536 pin head. The plates was then incubated at room temperature for 2 hours followed by addition of 1 uL Alpha bead donor / acceptor mix (20 ug/mL final concentration). The assay plates were incubated for additional 1 hour at room temperature and protected from light. The AlphaScreen signal was obtained using the PerkinElmer EnVision plate reader using the 680 nm excitation and 520 - 620 nm emission filters. The data was normalized to the E1A peptide inhibitor for maximum inhibition and DMSO treated wells as negative control.
Note: nearly all actives have a fitted effect of over 65% in size.
Potency is the fitted concentration of half-maximal effect.

SMILES	Potency
COc1ccc(NC(=O)COc2cccc3c2CCN(C)C3=O)c(OC)c1	8.49 µM (active)
O=C(Oc1ccc(C(=S)N2CCOCC2)cc1)c1ccccc1	inactive
COc1ccc(CC(CC(=O)O)C(=O)Nc2ccc(Cl)c(Cl)c2)cc1 (centres undefined)	inactive
Clc1ccc(-c2ccc(CNCc3ccccn3)o2)cc1	12 µM (active)
O=C(CSc1ccc2nnc(-c3ccccn3)n2n1)Nc1ccccc1F	7.57 µM (active)
Cc1cccc(C)c1Nc1c(-c2ccccn2)nc2ccccn12	7.57 µM (active)
Oc1c(C(Nc2nc3ccccc3s2)c2ccco2)ccc2cccnc12 (centres undefined)	6.75 µM (active)
COc1ccccc1OCc1ccc(C(=O)Nc2cc(OC)c(OC)c(OC)c2)o1	inactive
Cc1cc(C)cc(C(=O)NC(=S)Nc2ccc3c(c2)OCCO3)c1	inactive
O=C(NN1C(=O)/C(=C\c2ccc(O)c([N+](=O)[O-])c2)SC1=S)c1ccccc1Cl	12 µM (active)
CCOC(=O)C1=C(COC(=O)CCOc2ccccc2)NC(=O)NC1C (centres undefined)	inactive
O=C(O)c1c(C(=O)N2N=C3/C(=C/c4ccccc4)CCCC3C2c2ccccc2)cccc1[N+](=O)[O-] (centres undefined)	inactive
C/C(N)=C(/C#N)C(=O)CSc1nnc(Nc2cccc(C)c2)s1	inactive
C/C=C/c1ccc(OCCSc2nc(C)cc(=O)[nH]2)c(OC)c1	10.7 µM (active)
Nc1ccc2c(c1)C(=O)c1cc(N)c(Cl)cc1-2	inactive
COc1ccccc1N1CCN(C(=O)c2ccc(-c3nc4ccccc4s3)o2)CC1	inactive
Oc1c(C(c2ccc(Cl)cc2)N2CCCC2)cc(Cl)c2cccnc12 (centres undefined)	4.78 µM (active)
COc1ccc(C(=O)Nc2nc(-c3ccccn3)cs2)cc1S(=O)(=O)N1CCOCC1	1.51 µM (active)
CC1CCN(C(=O)Nc2ccc3nc(-c4ccco4)c(-c4ccco4)nc3c2)CC1	15.1 µM (active)
CN(C)CCCN1c2ccc(O)cc2Sc2ccc(Cl)cc21	12 µM (active)
Cc1cc(NC(=O)c2cccs2)cc(-c2nc3ncccc3o2)c1O	inactive
CCC(=O)NC(=S)Nc1ccc(NC(=O)COc2ccc([N+](=O)[O-])cc2)cc1	inactive
CCCC(=O)NC(c1ccc(OC)c(OC)c1)c1cc(Cl)c2cccnc2c1O (centres undefined)	1.69 µM (active)
COc1ccccc1NC(=O)NCCN1CCN(C(=O)Nc2ccccc2OC)CC1	inactive

SMILES	Potency
Cc1coc2c(C)c3oc(=O)c(CCC(=O)N4CCC(C(=O)NCCCC(=O)O)(c5ccccc5)CC4)c(C)c3cc12	15.1 µM (active)
O=C1C=C(Nc2ccccc2)C(=O)c2ccccc21	4.26 µM (active)
Nc1n[nH]c2cc(=O)n(-c3ccc(Cl)cc3)nc12	inactive
CC1=C(C(=O)N2CCOCC2)CC(CC(=O)NC(c2ccccc2)c2ccccc2)C(=O)N1Cc1ccc(C(C)(C)C)cc1 (centres undefined)	inactive
Cc1sc(NC(=O)C2=COCCO2)c(C(N)=O)c1C	inactive
O=C(Cc1cccs1)Nc1ccc2c(c1)C(=O)OC2	inactive
COc1ccc(N2CCN(C(=O)c3cc(-c4cc(OC)ccc4OC)nc4ccccc34)CC2)cc1	13.5 µM (active)
N[C@@H](Cc1cnc[nH]1)C(=O)Nc1ccc2ccccc2c1	19 µM (active)
O=C(CNC(=O)c1[nH]cnc1C(=O)N[C@@H](Cc1ccccc1)C(=O)OCc1ccccc1)OCc1ccccc1	inactive
O=C(CSc1ccc2nnc(-c3ccccn3)n2n1)Nc1ccccc1	10.7 µM (active)
CC(C)n1ncc2c(C(=O)N3CCN(Cc4ccc(Br)s4)CC3)cc(C3CC3)nc21	inactive
CC1=C(C(=O)OC(C)C)C(c2ccc(N(C)C)cc2)C2=C(CC(C)(C)CC2=O)N1 (centres undefined)	inactive
Cc1cc2nc(/N=C(\N)NC(=O)N3c4ccccc4Sc4ccccc43)nc(C)c2cc1C	inactive
CN(C)c1ccc(N=c2sc3ccccc3n2C)cc1	7.57 µM (active)
COC(=O)c1ccc(CSc2ccc3nnc(-c4ccccn4)n3n2)o1	7.57 µM (active)
O=C(O)c1ccc(CSc2nc3ccccc3c(=O)n2-c2ccccc2)cc1	inactive
COc1ccccc1C(CCNCc1ccc(N(C)C)cc1)c1ccc(OC(C)C)cc1 (centres undefined)	6.01 µM (active)
N#Cc1c(N)n(-c2cccc(C(=O)O)c2)c2nc3ccccc3nc12	10.7 µM (active)
O=C(COC(=O)c1cc(-c2cccnc2)nc2ccccc12)Nc1ccc(F)cc1F	inactive
Brc1ccc(CSc2ccc3nnc(-c4ccccn4)n3n2)cc1	13.5 µM (active)
CC1CCN(CC2C(=O)O[C@@H]3C[C@@]4(C)CCC[C@H](C)C4=C[C@H]23)CC(C)(C)C1 (some centres undefined)	inactive
CCC(=O)N1c2ccc(S(=O)(=O)N3CCN(c4ccc([N+](=O)[O-])cc4)CC3)cc2CC1C (centres undefined)	inactive
Brc1ccc(Cn2c(-c3ccc(Br)o3)nc3ccccc32)o1	inactive
CCOc1cc(C(=O)NC(C)CCc2ccccc2)cc(OCC)c1OCC (centres undefined)	inactive

SMILES	Potency
Cn1c(=O)c2cc(S(=O)(=O)Nc3cccc(F)c3)ccc2n(C)c1=O	inactive
COc1cc(/C=C2\SC(=S)N(CCC(=O)Nc3cccc(O)c3)C2=O)cc(OC)c1OC	inactive
Cc1cc(=O)n2[nH]c(Nc3cccc(Cl)c3)nc2n1	inactive
O=C(O)c1ccccc1NC(c1ccccc1)c1ccc2cccnc2c1O (centres undefined)	1.9 µM (active)
Cc1csc(NC(=O)c2cc(=O)[nH]c3ccccc23)n1	19 µM (active)
O=C(c1cccs1)N1CCC(c2nc3c(nnn3Cc3cccc(Cl)c3)c(=O)[nH]2)CC1	12 µM (active)
Cn1c(=O)n(Cc2ccc(F)cc2)c(=O)c2c1nc1n2CCN1Cc1ccco1	10.7 µM (active)
Nc1nc2c(c(=O)[nH]1)C(c1ccccc1)C1=C(N2)c2ccccc2C1=O (centres undefined)	1.69 µM (active)
CCOc1ccc(Nc2cc3n(c(=O)n2)CCc2cc(OC)c(OC)cc2-3)cc1	5.36 µM (active)
COc1cc(OC)c(OC)cc1/C=C/c1nccc2ccccc12	7.57 µM (active)
NCC(=O)Nc1ccc(Cl)cc1C(=O)c1ccc[nH]1	inactive
COc1ccc(-c2noc(N3CCC(C(=O)Nc4cc(OC)ccc4OC)CC3)n2)cc1	inactive
COc1ccc(CNC(=O)c2sc(=O)n(Cc3cc(Cl)ccc3OC)c2C)cc1	inactive
COc1ccc(Nc2nnc(-c3ccc(C(N)=O)cc3)c3ccccc23)cc1	4.78 µM (active)
CCOC(=O)c1[nH]c2ccc(C(=O)OC)cc2c1C(=O)OCC	10.7 µM (active)
COc1ccc(CCn2c(=N)c(C(=O)NCC3CCCO3)cc3c(=O)n4ccccc4nc32)cc1 (centres undefined)	12 µM (active)
CC1=CC(=O)Nc2ncccc2O1	15.1 µM (active)
O=C1C(NS(=O)(=O)c2ccc(Br)cc2)=C(N2CCCCC2)C(=O)c2ccccc21	13.5 µM (active)
NC(=O)c1c(NC(=O)c2cnccn2)sc2c1CCCC2	0.301 µM (active)
O=C(O)c1cccc(Nc2nc(-c3ccccc3)nc3ccccc23)c1	12 µM (active)
CCOc1ccc(S(=O)(=O)Nc2cc(SCC(=O)O)c(O)c3ccccc23)cc1	21.3 µM (active)
COc1ccc2c(c1)C=C/C2=C\c1ccc(N(C)C)cc1	6.75 µM (active)
Cc1cc(C)c2c(/C=C/c3ccc(N(C)C)cc3)ccnc2c1	13.5 µM (active)
CCC(=O)NC(c1ccc(OC)c(OC)c1)c1cc(Cl)c2cccnc2c1O (centres undefined)	1.69 µM (active)

SMILES	Potency
CCSc1nc2ccccc2n1C(=O)c1ccc(S(=O)(=O)N2CCCCC2)cc1	inactive
Cc1cccc(NC(=S)NC(=O)c2ccco2)n1	10.7 µM (active)
O=C(O)c1ccccc1-c1ccccc1C(=O)Nc1ccc2oc(=O)c3ccccc3c2c1	12 µM (active)
Cc1ccc2c(/C=C/c3ccc(N(C)C)cc3)c(C)cnc2c1	10.7 µM (active)
COc1ccc(N2CCN(C(=O)CCC(=O)N3CC(C)Oc4ccc(C)cc43)CC2)cc1 (centres undefined)	inactive
COc1cc([C@H]2Oc3cc([C@H]4Oc5cc(O)cc(O)c5C(=O)[C@@H]4O)ccc3O[C@@H]2CO)ccc1O	inactive
Cc1ccc(S(=O)(=O)N2CCOCC2)cc1NC(=O)CSc1nnc2cc(C)c3ccccc3n12	13.5 µM (active)
Cc1cc(C(=O)COC(=O)c2ccc(O)cc2)c(C)n1CCc1ccc(F)cc1	inactive
CCCNC(=O)C1(C)CCN(Cc2cccc(OC(=O)c3ccccc3)c2)C1 (centres undefined)	inactive
Cc1ccccc1NC(=O)C1CCN(C(=O)N2CCOc3ccccc32)CC1	inactive
COc1ccc(N2CCN(Cc3ccc(Br)s3)CC2)cc1	15.1 µM (active)
CC(=O)Nc1ccc(S(=O)(=O)NCc2ccc3[nH]c(C)cc3c2)cc1	inactive
N#Cc1c(=O)c2nc(NCc3ccccc3)ncc2n2ccccc12	4.26 µM (active)
CCOc1ccc2nc(N3CCCC(C(=O)N4CCN(CC)CC4)C3)sc2c1 (centres undefined)	inactive
Cc1cccc(C#Cc2ccccc2)n1	inactive
Cc1ccccc1NC(=O)CSc1ccc(-c2ccccn2)nn1	3.79 µM (active)
Cc1ccc(-n2nnnc2C(=Cc2ccc(N(C)C)cc2)c2nnnn2-c2ccc(C)cc2)cc1	inactive
CCOC(=O)C1=C(N)Oc2c(oc(CO)cc2=O)C1c1ccc(Cl)cc1 (centres undefined)	inactive
COc1ccc(NC(=O)CN(C)C(=O)c2cccc(-n3cccc3)c2)cc1	inactive
O=C(Cn1c(S(=O)(=O)Cc2ccccc2)nc2ccccc21)N1CCCCC1	inactive
Cc1ccc(C(=O)N2CCN(c3ccc(NC(=S)NC(=O)c4cccs4)cc3)CC2)cc1	inactive
CCn1c2ccccc2c2cc(NC(=O)COC(=O)c3ccc(NC(=O)CC#N)cc3)ccc21	inactive
